Source: PubChem BioAssay (several laboratories)
Compounds with a hit are over-represented: about 1.5% of the library has one in this group of screens.
IDE inh: inhibits human insulin-degrading enzyme in HEK cells; AID 434962; hit rate 0.41% among 320,000; FAbetaB cleavage, fluorescence polarization; inhibition, % at 5.59 µM; P14735;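 active means percent inhibition above the average of all tested compounds plus 3 SD, set per screening campaign, cut at about 16% in these data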;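 further: IDE supplied by intact live HEK cells; FP after avidin binding of uncleaved biotin substrate so inhibition keeps polarization high; 0% = DMSO wells and 100% = 60 µM reference IDE inhibitor Ii1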
Target sequence (P14735 whole entry, looked up): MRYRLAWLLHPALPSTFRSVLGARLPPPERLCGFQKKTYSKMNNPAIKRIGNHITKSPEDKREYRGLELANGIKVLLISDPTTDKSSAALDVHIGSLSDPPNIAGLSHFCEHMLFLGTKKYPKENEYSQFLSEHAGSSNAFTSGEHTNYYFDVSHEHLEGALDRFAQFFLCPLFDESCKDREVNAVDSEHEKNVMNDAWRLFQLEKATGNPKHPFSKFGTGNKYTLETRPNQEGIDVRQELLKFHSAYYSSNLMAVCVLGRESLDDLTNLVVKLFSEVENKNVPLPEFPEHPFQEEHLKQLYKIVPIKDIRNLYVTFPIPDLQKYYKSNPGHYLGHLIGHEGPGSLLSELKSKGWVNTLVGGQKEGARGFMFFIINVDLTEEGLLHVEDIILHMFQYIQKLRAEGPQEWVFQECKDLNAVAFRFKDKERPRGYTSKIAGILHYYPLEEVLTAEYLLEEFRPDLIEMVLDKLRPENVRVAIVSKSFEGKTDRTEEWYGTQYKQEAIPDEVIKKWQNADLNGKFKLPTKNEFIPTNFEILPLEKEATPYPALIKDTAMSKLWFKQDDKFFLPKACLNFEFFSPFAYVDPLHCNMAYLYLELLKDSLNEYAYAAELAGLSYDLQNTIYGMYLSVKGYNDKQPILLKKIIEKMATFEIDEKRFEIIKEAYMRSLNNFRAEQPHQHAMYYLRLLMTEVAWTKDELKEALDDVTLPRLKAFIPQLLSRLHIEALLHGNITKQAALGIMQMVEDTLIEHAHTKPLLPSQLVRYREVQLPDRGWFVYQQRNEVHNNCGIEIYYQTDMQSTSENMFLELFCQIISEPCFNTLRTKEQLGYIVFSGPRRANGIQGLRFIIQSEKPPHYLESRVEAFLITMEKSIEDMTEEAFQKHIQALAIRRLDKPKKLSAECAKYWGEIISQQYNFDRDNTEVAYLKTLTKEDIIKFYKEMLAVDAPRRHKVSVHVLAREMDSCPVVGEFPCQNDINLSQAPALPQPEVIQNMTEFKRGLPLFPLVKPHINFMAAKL
CRFBP-R2 block: blocks CRF-induced signaling of the CRF-BP/CRF-R2 complex; HEK293 CRF-R2/CRF-BP, CRF-induced calcium fluorescence; inhibition, % at 11.8 µM; hit rate 0.59% among 350,000;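 active means inhibition of the ligand-induced calcium signal above about 50% at the single tested concentration, limit read from the data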
CRFR2-BP ag: agonists of human CRF-binding protein/CRF-R2 receptor complex | activation, % at 13.2 µM | hit rate 0.46% among 350,000 | AID 588473 | HEK293 CRF-R2/CRF-BP, calcium dye fluorescence (FLIPR); percent of saturating CRF peptide response;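 active means activation of at least 50%, plus an integration ratio under a set limit after plate pattern correction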;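 further: plate controls were neutral control wells without compound for no effect and CRF at EC100 for full effect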
IDE cell activ: activators of human insulin-degrading enzyme in cells | HEK cells, FAbeta-B cleavage, fluorescence polarization; 0% vehicle, 100% cell-free pure enzyme wells | activation, % at 5.96 µM | hit rate 0.073% among 340,000;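 active means activation above the mean of all tested compounds plus 3 SD, set per screening campaign, cut at about 17% in these data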
cardiac RTF act: increases calcium sensitivity of human cardiac regulated thin filaments; P19429+P45379; IANBD-labeled TnC RTF fluorescence at EC20 calcium; 0% EC20 calcium, 100% full calcium; activation, % at 7.2 µM; hit rate 0.24% among 340,000; AID 493008;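 active means activation above the mean over all tested compounds plus 3 SD, cut at about 30% in these data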;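 further: rise in fluorescence read as greater calcium sensitivity of cardiac thin filaments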
Cardiac RTF inh: cardiac RTF calcium desensitization | IANBD-labeled cardiac RTF, Ca2+ fluorescence | hit rate 0.12% among 340,000 | inhibition, % at 7.15 µM | P19429+P45379;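 active means inhibition above the mean inhibition of all tested compounds plus 3 SD, cut at about 17% in these data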;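 further: assay run at fixed EC70 calcium of 1.6 mM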
An asterisk follows results filed as active; i = inactive; x = no result shown.

SMILES	IDE inh	CRFBP-R2 block	CRFR2-BP ag	IDE cell activ	cardiac RTF act	Cardiac RTF inh
Cc1ccccc1NC1=NC(=S)N(c2ccccc2)C12CCCCC2	-0.7	60.5*	1.8	4.2	6.0	-0.8
CCOC(=O)C1=NN(C(=O)c2ccc(C)cc2)C(O)(c2ccc(Cl)cc2)C1 (stereo unspecified)	-3.9	-12.2	89.8*	0.0	2.2	-8.6
CCN1/C(=C/c2ccc3cc(C)cc(C)c3[n+]2CC)Sc2cc(C)ccc21	x	-206.0	182.0*	-185.7	66.3*	-138.8
Cc1cccc(NC(=O)CSc2nc3nc(C)cc(C)n3n2)c1	3.0	0.5	-1.1	0.5	0.6	-3.0
CCN(CC)c1ccc(/C=c2/sc3nnc(-c4ccccc4C)n3c2=O)cc1	7.9	-194.2	132.6*	-4.3	43.2*	-18.9
COc1cccc(C(c2sc3nc(C)nn3c2O)N2CCc3ccccc3C2)c1 (stereo unspecified)	-1.9	0.5	1.7	-2.2	6.2	-11.3
COc1ccc(C2(C)NC(=O)N(CC(=O)c3cc(C)n(C4CC4)c3C)C2=O)cc1 (stereo unspecified)	5.7	-52.4	99.6*	2.5	-2.2	0.8
O=[N+]([O-])/C(=C\Nc1ccc(F)cc1F)S(=O)(=O)c1ccccc1	1.0	10.9	0.1	-1.4	-0.9	-3.3
COc1cccc(/C=N/n2c(N)c(S(=O)(=O)c3cccs3)c3nc4ccccc4nc32)c1	3.0	-8.8	-0.7	10.3	2.2	-2.6
CCN(CC)c1ccc(/C=c2\sc3nnc(-c4ccccc4Cl)n3c2=O)cc1	3.5	-98.9	112.5*	-5.3	46.9*	-62.1
CCOC(=O)C1CCCN(C2CC(=O)N(c3ccccc3)C2=O)C1 (stereo unspecified)	6.0	66.8*	-2.2	4.7	-4.9	9.2
O=C(CCNC(=O)OCc1ccccc1)NC1CCCCCC1	1.8	-4.7	6.4	0.6	-0.6	9.0
CCC(CC)NC(=O)CC(c1ccccc1)c1ccccc1	4.5	71.3*	-10.9	2.8	5.1	-4.0
Cc1ccc(CN2CC(=O)N3[C@H]4c5cc(Cl)ccc5OC[C@@H]4[C@H](c4ccccc4)[C@]3(C)C2=O)cc1	4.8	72.2*	4.2	4.5	-7.0	-0.2
Cc1ccc(NC(=O)c2ccccc2NS(=O)(=O)c2ccc(Cl)s2)cc1	1.8	79.7*	64.6*	-2.5	2.1	-1.9
O=C(NCc1n[nH]c(=S)n1-c1cccc(Cl)c1)c1ccc(S(=O)(=O)N2CCCCC2)cc1	3.2	9.8	-0.7	-5.3	0.6	-1.9
Cc1ccc2c(CC(=O)NCC(=O)Nc3c(C)cccc3C)coc2c1	-0.1	50.5*	-0.2	2.7	-4.3	-1.1
CCOC(=O)N1CCC2(CC1)C(C#N)=C(N)Oc1c2sc2nc(C)cc(C)c12	-0.4	5.3	0.2	-7.9	2.9	-12.1
O=c1ccc2cc3c([nH]c4ccc(Br)cc43)oc-2c1O	9.6	x	x	-21.6	-31.5	24.0*
O=S(=O)(NCc1ccccc1)c1ccccc1NCCc1ccccc1	x	109.8*	1.1	5.3	-7.9	1.8
Cc1ccc(N=Nc2c(N)[nH]n3c(=O)cc(-c4ccccc4)nc23)cc1	-3.7	58.7*	0.0	1.6	-6.4	2.1
CC(=O)c1cccc(Nc2cc(C)nc3c(C)cccc23)c1	0.1	109.3*	-1.2	1.1	-4.5	-1.2
CN1C/C(=C\c2ccc(N3CCOCC3)cc2)C(=O)/C(=C/c2ccc(N3CCOCC3)cc2)C1	9.2	-84.6	65.5*	-3.8	15.5	-9.7
Cc1ccn(C(=O)c2ccc(NC(=O)C3CCCCC3)cc2)n1	1.6	53.9*	-3.6	0.9	0.7	-2.5
CC1=C(C(=O)OCc2ccccc2)C(c2ccc(Br)cc2)NC(=O)N1CCCCCC(=O)O (stereo unspecified)	-2.1	-1.8	0.3	38.0*	-9.3	-3.1
SMILES	IDE inh	CRFBP-R2 block	CRFR2-BP ag	IDE cell activ	cardiac RTF act	Cardiac RTF inh
c1ccc2c(c1)CCN(c1ncnc3nc[nH]c13)C2	-2.9	-20.0	10.6	-5.4	2.5	-4.1
COc1ccc(/C=C2/SC(=S)N(Cc3ccccc3)C2=O)cc1O	x	-6.4	-1.2	2.8	2.2	6.7
CCOC(=O)c1cccc(S(=O)(=O)N2CCCC2)c1	3.0	-11.1	2.1	-1.0	7.0	-4.9
COc1ccc(-c2noc(CNC(=O)CCN3C(=O)[C@H]4CC=CC[C@H]4C3=O)n2)cc1	0.0	-6.1	-2.9	4.0	-2.1	-4.3
CN(NC(=O)c1ccccc1)C1=NS(=O)(=O)c2ccccc21	-2.8	-3.3	-1.9	4.6	-1.4	-0.7
Cc1ccc(CN2CC(=O)N3[C@H]4c5cc(C)ccc5OC[C@@H]4[C@H](c4ccccc4)[C@]3(C)C2=O)cc1	3.3	-11.1	1.2	3.1	-5.1	6.0
O=C(NCCc1ccc(F)cc1)c1cccc2c1C(=O)c1ccc(N3CCC(Cc4ccccc4)CC3)cc1S2(=O)=O	8.1	-177.4	173.6*	-7.4	117.0*	-178.5
O=C(COc1ccc(Cl)cc1Cl)Nc1ccccc1NS(=O)(=O)c1cccs1	-2.7	50.6*	11.6	7.3	-1.1	-2.1
CCCC(=O)NC(=S)Nc1ccc(C(C)=O)cc1	4.5	5.0	0.1	-1.6	9.8	-21.1
O=C(NCc1ccccn1)c1ccc(OC2CCN(Cc3ccc(F)cc3F)CC2)cc1	2.8	6.3	-2.5	3.0	-3.5	-6.2
Cn1c(O)c(N=NC(=O)Cn2c(C(F)(F)F)nc3ccccc32)c2ccccc21	-4.2	-4.1	2.0	-2.8	0.9	-9.2
O=c1c2c([N+](=O)[O-])cc([N+](=O)[O-])cc2sn1-c1ccc(Br)cc1	95.6*	9.9	-1.0	-52.7	8.8	3.4
CCc1ccc(-c2nc(CN3CCC(C(=O)N4CCN(c5ccccc5)CC4)CC3)c(C)o2)cc1	-0.5	-358.8	312.7*	4.3	3.3	-9.3
NNC(=S)NC1CCS(=O)(=O)C1 (stereo unspecified)	9.9	108.3*	5.0	x	x	x
CCC1=NN(C(=O)c2ccc(Cl)cc2)C(O)(c2ccc(C)cc2)C1 (stereo unspecified)	x	10.1	-0.1	4.3	-6.0	3.8
Cc1[nH]n2c(=O)cc(-c3ccc([N+](=O)[O-])cc3)nc2c1-c1ccccc1	-1.9	48.4	0.6	8.5	-10.0	15.0
Cc1nn(Cc2ccc(Cl)cc2Cl)c(C)c1NC(=O)c1ccc(COc2cc(Cl)ccc2Cl)o1	-0.4	6.5	1.2	1.2	-3.9	-2.6
COc1ccccc1CCNC(=O)CCn1nc(C)c2c(C)n(-c3ccccc3)nc2c1=O	-1.3	76.2*	-0.2	4.2	-2.5	-12.4
CN(C)c1ccc(/C=C2\N=C(C(C)(C)C)OC2=O)cc1	1.7	-30.9	21.7	-6.3	29.9*	-13.9
CCCOc1ccc(C(=O)NC(=S)NNC(=O)c2c(-c3ccccc3)noc2C)cc1	12.2	-15.0	145.2*	-0.1	-1.2	5.6
CC(C)(C)OC(=O)NC1CC2CCCC(C1)N2Cc1ccccc1 (stereo unspecified)	x	-5.5	5.0	-0.7	-1.6	-5.6
